# In PubChem BioAssay AID2810 (NMMLSC, 2010):
# In all, about 1,200 compounds went through this assay and about 65 (5%) were called active. This is one part of a sample in which actives are shown more often than they occur.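 Rule for the calls: active = at either tested dose, response and 90th-percentile vesicle-stain brightness of CD8 cells under set limits and under 9% cells vesicle-bound; inactive = the rest.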
# Assay: modulators of CD8 T cell-vesicle binding, confirmation, cherry-picked primary hits, two concentrations (AID 2810);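 note: lower values mean blocking of vesicle binding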;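 for percent response (vesicle binding): ratio of mean FL2 vesicle stain of CD8+ cells to that row's control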
# Settings: 2C CD8+ T cell-vesicle binding, flow cytometry; for double positive events: CD8+/vesicle+ events
# [1] = at 15.4 µM, stronger effect = lower value
SMILES,double positive events (at 7.7 µM),double positive events [1],percent response (vesicle binding) [1],"percent response (vesicle binding) (response, at 7.7 µM)"
COc1ccccc1NS(=O)(=O)c1ccc(C)c(NC(=O)c2ccc(S(=O)(=O)N3CCCCCC3)cc2)c1,11.9%,35.5%,332% (inactive),182%
CC(C)c1ccc(NC(=O)NCc2cccnc2)cc1,12%,22.3%,281% (inactive),415%
CCc1c(C)nc(SCC(=O)Nc2nc(-c3ccc(OC)cc3)cs2)[nH]c1=O,33.4%,10.4%,192% (inactive),289%
CCOc1ccc(-c2csc(NNC3=NCCCCC3)n2)cc1,15.2%,1.4%,52.5% (active),178%
CCc1c(O)cc2n(c1=O)-c1ccccc1C2(C)C,9.3%,17.9%,444% (inactive),485%
COc1ccc(NC(=S)N2CCN(c3ncccn3)CC2)c(OC)c1,30.6%,14.7%,195% (inactive),246%
Cc1ccc2nc(-c3cccnc3)c(NC3CCCC3)n2c1,16.9%,33.3%,211% (inactive),276%
Cc1ccc(C(=O)NCCCN2CCOCC2)c(C)c1,30.7%,0.7%,30.4% (active),440%
Cc1ccsc1C(=O)OCC(=O)N1CCN(c2ccccc2)CC1,17.9%,27%,263% (inactive),143%
CCOc1ccc(-c2nc(N)ncc2-c2ccccc2)c(O)c1,4.3%,34.2%,276% (active),51.6%
COc1ccc(C2(O)CCN(CCCCOc3ccccc3)CC2)cc1,12.9%,31.8%,292% (inactive),174%
COc1ccc(S(=O)(=O)N(C)C[C@H]2Oc3ccc(NC(=O)C4CC4)cc3C(=O)N([C@H](C)CO)C[C@@H]2C)cc1,5.6%,16.6%,189% (inactive),102%
Cc1ccc(O)c(CCc2ccccc2)n1,15.8%,2.8%,113% (inactive),128%
CCNC(=O)CSc1nc(-c2ccccc2)cs1,25.1%,14.3%,215% (inactive),240%
O=C(Nn1cnc2ccccc2c1=O)C1CCCCC1,29.6%,14.2%,212% (inactive),255%
CCOc1ccc(/C(O)=C2/C(=O)C(=O)N(CCN(CC)CC)C2c2cccs2)cc1 (configuration not stated),17.2%,26.6%,300% (inactive),187%
O=C(Nc1nc2ccccc2[nH]1)c1ccccc1[N+](=O)[O-],21%,27.8%,316% (inactive),383%

SMILES,double positive events (at 7.7 µM),double positive events [1],percent response (vesicle binding) [1],"percent response (vesicle binding) (response, at 7.7 µM)"
C=CCn1c(C)cc(-c2csc(NCC)n2)c1C,11.2%,24.9%,196% (inactive),160%
O=C(NNC(=S)NC(=O)c1ccco1)c1ccc(F)cc1,7.1%,18.1%,196% (inactive),291%
Cc1ccc(N(CC(O)CN2CCCC2)S(=O)(=O)c2ccc(C)cc2)cc1 (configuration not stated),24.2%,34.6%,136% (inactive),325%
Cc1ccc(NC(=S)N(CCCN2CCOCC2)Cc2cccs2)c(C)c1,8.8%,24.8%,268% (inactive),149%
CCSc1nnc(NC(=O)c2ccc(F)c(S(=O)(=O)N3CCOCC3)c2)s1,23.7%,34.2%,203% (inactive),209%
Cc1nc2sc(C(c3ccccc3)N3CCN(c4ccccc4F)CC3)c(O)n2n1 (configuration not stated),38.2%,4.2%,142% (inactive),239%
O=C1CC(c2nc3ccccc3[nH]2)CN1Cc1ccccc1 (configuration not stated),17.2%,4.3%,50.8% (active),341%
CCOc1ccccc1NC(=O)CN(c1ccc(C)cc1)S(=O)(=O)c1c(C)noc1C,30.1%,16.7%,129% (inactive),502%
CCCCn1nc(C(=O)N2CCN(S(=O)(=O)c3ccccc3)CC2)c2ccccc2c1=O,16.5%,2.2%,57.2% (inactive),484%
Cc1sc2ncnc(NCC(C)(C)N3CCOCC3)c2c1C,6.4%,1.9%,49.2% (active),251%
COc1cc2ccccc2cc1C(=O)NC1CCCCC1,11.7%,19%,121% (inactive),368%
CN1CCN(c2oc(-c3ccc([N+](=O)[O-])cc3)nc2C#N)CC1,8.5%,9.4%,143% (inactive),149%
O=C(CCc1ccccc1)N1CCN(CCO)CC1,35.8%,14.4%,151% (inactive),239%
COc1ccc(N(CC(=O)NCCC2=CCCCC2)S(=O)(=O)c2ccc(C)cc2)cc1OC,8.6%,22.9%,140% (inactive),96.7%
COc1ccccc1-c1nnc(NC(=O)c2ccc(S(=O)(=O)N3CCOCC3)cc2)o1,7%,8.1%,284% (inactive),264%
CN(C(=O)COC(=O)c1cccc(NS(=O)(=O)c2ccc(F)c(F)c2)c1)C1CCS(=O)(=O)C1 (configuration not stated),21.6%,29.3%,264% (inactive),393%
